Assay results reported in PubChem BioAssay.
Values without a mark were called inactive. Entries that show only a call come without a potency. For some of these results: Potency and affinity values are given separately. Activity calls are given as the source filed them. Unless noted, the rule behind the calls is not given here.

How the values were obtained:
[1] = antimalarial activity against Dd2 strain (AID 2302;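 active = growth inhibition above 50% at the single 2 µM test dose, taken to imply half-maximal potency below 2 µM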); details: P. falciparum Dd2 in RBCs, LDH growth readout, 72 h; at 2 µM; active compounds read high
[2] = HepG2 cytotoxicity, primary screen, cytotoxicity control for P. falciparum antimalarial project, cell-based, ATP luminescence (AID 2303;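 active = inhibition above 50%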); details: HepG2 viability, 24-48 h, at 10 µM, active compounds read high
[3] = target: L-lactate dehydrogenase (Plasmodium falciparum (isolate CDC / Honduras)) (UniProt Q27743); test: PfLDH activity inhibition – cell lysate, 3D7 strain, counter-screen for P. falciparum growth inhibition project (AID 2304); details: P. falciparum 3D7 crude extract, LDH APAD/NBT absorbance; at 2 µM; active compounds read high
Sequence of L-lactate dehydrogenase (Plasmodium falciparum (isolate CDC / Honduras)) (Q27743 whole entry, looked up): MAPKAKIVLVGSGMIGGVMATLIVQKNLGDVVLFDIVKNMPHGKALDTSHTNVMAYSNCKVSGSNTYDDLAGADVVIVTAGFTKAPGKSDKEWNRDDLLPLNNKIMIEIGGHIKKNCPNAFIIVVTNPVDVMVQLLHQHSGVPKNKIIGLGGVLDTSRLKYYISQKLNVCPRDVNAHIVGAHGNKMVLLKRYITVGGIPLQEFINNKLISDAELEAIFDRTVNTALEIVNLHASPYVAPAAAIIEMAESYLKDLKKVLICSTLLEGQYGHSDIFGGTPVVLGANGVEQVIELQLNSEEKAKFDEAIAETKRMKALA

[4] = inhibition of 3D7 malaria parasite growth – strain 3D7 (AID 2306); details: P. falciparum 3D7 erythrocytic growth, LDH absorbance, 72 h; at 2 µM; active compounds read high
[5] = target: Calcium-dependent protein kinase 1 (Plasmodium falciparum (isolate 3D7)) (UniProt P62344); test: PfCDPK1 kinase inhibitors, biochemical, TCAMS library (AID 1159585; cut-off not given, nearly all actives have IC50 up to about 0.98 µM;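 note: inhibitors leave more ATP so luminescence rises with inhibition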); details: recombinant PfCDPK1, Kinase-Glo ATP depletion luminescence
Sequence of Calcium-dependent protein kinase 1 (Plasmodium falciparum (isolate 3D7)) (P62344 whole entry, looked up): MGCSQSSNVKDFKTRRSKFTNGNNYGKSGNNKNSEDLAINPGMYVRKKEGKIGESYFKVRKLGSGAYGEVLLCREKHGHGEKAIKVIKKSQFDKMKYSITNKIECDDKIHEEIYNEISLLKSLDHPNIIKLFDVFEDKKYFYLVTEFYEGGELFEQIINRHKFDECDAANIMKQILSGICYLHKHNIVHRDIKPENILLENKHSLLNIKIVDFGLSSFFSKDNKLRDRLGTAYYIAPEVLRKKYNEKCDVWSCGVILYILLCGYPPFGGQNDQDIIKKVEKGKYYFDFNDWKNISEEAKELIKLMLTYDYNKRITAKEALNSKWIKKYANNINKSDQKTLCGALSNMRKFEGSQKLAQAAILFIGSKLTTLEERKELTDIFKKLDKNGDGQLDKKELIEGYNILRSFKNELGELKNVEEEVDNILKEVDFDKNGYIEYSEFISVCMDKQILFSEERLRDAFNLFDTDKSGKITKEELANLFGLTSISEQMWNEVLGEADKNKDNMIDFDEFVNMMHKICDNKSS

[6] = target: Plasmodium falciparum protein kinase 6 (PK6, PF3D7_1337100) (UniProt Q8IDW1); test: PfPK6 kinase inhibitors, biochemical, TCAMS library (AID 1159586); details: recombinant PfPK6, Kinase-Glo ATP depletion luminescence
Sequence of Plasmodium falciparum protein kinase 6 (PK6, PF3D7_1337100) (Q8IDW1 1-305): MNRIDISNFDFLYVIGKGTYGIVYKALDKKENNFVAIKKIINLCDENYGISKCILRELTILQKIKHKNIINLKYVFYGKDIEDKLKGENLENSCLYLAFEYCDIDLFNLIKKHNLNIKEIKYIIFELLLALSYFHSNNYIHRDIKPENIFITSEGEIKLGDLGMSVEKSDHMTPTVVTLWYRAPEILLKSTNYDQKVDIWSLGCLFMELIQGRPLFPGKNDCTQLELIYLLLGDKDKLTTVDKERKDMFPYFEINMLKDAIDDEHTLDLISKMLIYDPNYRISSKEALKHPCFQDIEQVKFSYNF

[7] = target: Protein kinase 7 (PK7), Plasmodium falciparum 3D7 (PF3D7_0213400) (UniProt Q7YTF7); test: inhibition of Plasmodium PK7 catalytic activity – biochemical, TCAMS antimalarial set, Kinase-Glo luminescence (AID 1159587); details: recombinant PfPK7, Kinase-Glo ATP depletion luminescence
Sequence of Protein kinase 7 (PK7), Plasmodium falciparum 3D7 (PF3D7_0213400) (Q7YTF7 1-343): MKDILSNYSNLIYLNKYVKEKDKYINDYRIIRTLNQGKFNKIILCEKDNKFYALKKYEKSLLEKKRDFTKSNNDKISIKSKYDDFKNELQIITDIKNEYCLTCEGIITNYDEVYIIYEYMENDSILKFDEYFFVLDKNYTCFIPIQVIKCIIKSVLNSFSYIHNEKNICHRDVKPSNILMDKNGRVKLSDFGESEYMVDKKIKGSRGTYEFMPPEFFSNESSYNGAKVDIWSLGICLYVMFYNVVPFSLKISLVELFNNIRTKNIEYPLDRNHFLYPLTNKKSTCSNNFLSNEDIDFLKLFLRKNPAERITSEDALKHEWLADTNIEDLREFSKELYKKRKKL

[8] = target: Calcium-dependent protein kinase 4 (Plasmodium falciparum (isolate 3D7)) (UniProt Q8IBS5); test: PfCDPK4 kinase inhibitors, biochemical, TCAMS library (AID 1159588; cut-off not given, nearly all actives have IC50 up to about 0.91 µM); details: recombinant PfCDPK4, Kinase-Glo ATP depletion luminescence
Sequence of Calcium-dependent protein kinase 4 (Plasmodium falciparum (isolate 3D7)) (Q8IBS5 whole entry, looked up): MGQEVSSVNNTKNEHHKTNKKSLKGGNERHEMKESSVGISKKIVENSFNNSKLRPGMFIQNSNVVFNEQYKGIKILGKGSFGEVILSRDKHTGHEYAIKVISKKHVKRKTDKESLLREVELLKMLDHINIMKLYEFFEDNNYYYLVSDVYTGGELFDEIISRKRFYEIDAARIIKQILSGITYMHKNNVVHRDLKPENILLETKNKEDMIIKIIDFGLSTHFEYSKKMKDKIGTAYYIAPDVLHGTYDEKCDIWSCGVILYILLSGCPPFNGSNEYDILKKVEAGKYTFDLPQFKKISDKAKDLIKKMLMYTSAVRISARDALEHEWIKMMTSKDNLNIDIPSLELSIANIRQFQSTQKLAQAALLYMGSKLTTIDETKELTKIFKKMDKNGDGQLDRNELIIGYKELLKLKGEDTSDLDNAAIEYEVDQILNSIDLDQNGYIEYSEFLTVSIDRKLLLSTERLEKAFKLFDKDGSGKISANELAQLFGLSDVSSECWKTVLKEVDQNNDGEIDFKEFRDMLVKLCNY

Compound | growth inhibition [1] | inhibition [2] | inhibition [3] [%] | growth inhibition [4] | outcome [5] | outcome [6] | outcome [7] | outcome [8]
COc1cccc2c(NN=Cc3cccc([N+](=O)[O-])c3)ccnc12 | 47% | 12% | -7 | 100% (active) | inactive | inactive | inactive | inactive
Cc1cccc2[nH]c(-c3ccc(-c4cccc(CNCCc5ccncc5)c4)s3)nc12 | 89% (active) | 11% | 2 | 100% (active) | inactive | inactive | inactive | inactive
COc1ccc2nccc(N3CCC(CCNCc4cc5c(cn4)OCCO5)CC3)c2c1 | 99% (active) | 26% | 6 | 100% (active) | inactive | inactive | inactive | inactive
Cc1cc(NN=Cc2ccc(F)cc2)c2cccc(C)c2n1 | 99% (active) | 7% | -6 | 100% (active) | inactive | inactive | inactive | inactive
O=C(Nc1ccc(-c2ccccc2)cc1)Nc1cccc(Cn2ncc(N3CCNCC3)c(Cl)c2=O)c1 | 59% (active) | 30% | 5 | 100% (active) | inactive | inactive | inactive | inactive
CC(=O)c1nccc(C)c1N | -1% | 10% | 1 | 92% (active) | inactive | inactive | inactive | inactive
Cc1ccc(F)c(NC(=O)c2c(-c3c(F)cccc3Cl)noc2C)c1 | 18% | 13% | 0 | 90% (active) | inactive | inactive | inactive | inactive
CC(O)CNc1nc2ccccc2n1CC(=O)Nc1cccc(C(=O)Nc2cccc(C(F)(F)F)c2)c1 (stereo not drawn) | 95% (active) | 2% | 0 | 99% (active) | inactive | inactive | inactive | inactive
CCc1cccc2sc(N3CCN(C(=O)c4ccc([N+](=O)[O-])o4)CC3)nc12 | 94% (active) | 2% | 0 | 97% (active) | inactive | inactive | inactive | inactive
CC(C)(C)c1ccc(OCCCON2C(N)=NC(N)=NC2(C)C)c(C(C)(C)C)c1 | 97% (active) | 64% (active) | 2 | 93% (active) | inactive | inactive | inactive | inactive
OCCCCCCNc1ccnc2[nH]c3ccc(I)cc3c12 | 61% (active) | 27% | -4 | 100% (active) | inactive | inactive | inactive | inactive
CC(C)(C)c1ccc(C(=O)Nc2cccc(Nc3c(C(=O)NCc4cccc(C(F)(F)F)c4)cnc4c(O)cccc34)c2)cc1 | 79% (active) | 40% | 1 | 83% (active) | inactive | inactive | inactive | inactive
CC(C)N(CC(=O)c1ccc(O)c(C(=O)O)c1)Cc1ccccc1 | 26% | -7% | -7 | 97% (active) | inactive | inactive | inactive | inactive
O=C(Cn1c(CCc2cccc(F)c2F)cc(=O)c2ccccc21)N(Cc1ccc(-c2ccc(C(F)(F)F)cc2)cc1)C1CCN(CCO)CC1 | 84% (active) | 82% (active) | 0 | 91% (active) | inactive | inactive | inactive | inactive
Cc1ccc2nc(-c3cc(-c4cccc(C#N)c4)cnc3N)[nH]c2c1 | 99% (active) | 40% | 1 | 100% (active) | inactive | inactive | inactive | inactive
COc1cc2ncnc(Nc3ccc(OCc4ccccc4Br)c(OC)c3)c2cc1OC | 62% (active) | 11% | -1 | 100% (active) | inactive | inactive | inactive | inactive
COc1ccc(N2CCN(C(CNC(=O)C3CCCCC3)c3ccc4c(c3)OCO4)CC2)cc1 (stereo not drawn) | 83% (active) | 1% | -1 | 92% (active) | inactive | inactive | inactive | inactive
CCC(C)c1ccc(NC(=O)Nc2ccc(Cn3ncc(N4CCCNCC4)c(Cl)c3=O)cc2)cc1 (stereo not drawn) | 31% | -6% | -2 | 83% (active) | inactive | inactive | inactive | inactive
Cc1ccc(Cn2cnc3cc(C(=O)Nc4ccc(-c5ccc(CN(C)C)cc5)cc4)ccc3c2=O)o1 | 12% | 43% | -1 | 82% (active) | inactive | inactive | inactive | inactive
CC1(C)[C@H]2CC[C@]1(C)CN(CC(O)Cn1c3ccccc3c3cc(I)ccc31)C2 (stereo partly drawn) | 82% (active) | -7% | 1 | 94% (active) | inactive | inactive | inactive | inactive
CN1CCCN(Cc2ccc(-c3ccc(NC(=O)c4ccc(C#N)cc4)cc3)cc2)CC1 | 28% | 30% | 4 | 91% (active) | inactive | inactive | inactive | inactive

Compound | growth inhibition [1] | inhibition [2] | inhibition [3] [%] | growth inhibition [4] | outcome [5] | outcome [6] | outcome [7] | outcome [8]
NS(=O)(=O)c1ccccc1Nc1nc(Nc2ccc(N3CCOCC3)cc2)nc2c1CCC2 | 99% (active) | 21% | -1 | 96% (active) | inactive | inactive | inactive | inactive
CN1CCC(c2nc(N)no2)C1 (stereo not drawn) | 2% | 15% | 0 | 95% (active) | inactive | inactive | inactive | inactive
Cc1cccc(Cn2c(C(N)=O)nn(-c3ccc([N+](=O)[O-])cc3C#N)c2=S)c1 | 48% | 1% | 2 | 101% (active) | inactive | inactive | inactive | inactive
CCCCSc1nc2c(c(=O)n1Cc1ccco1)C1(CCCCC1)Cc1ccccc1-2 | 78% (active) | 13% | 2 | 96% (active) | inactive | inactive | inactive | inactive
O=C1CCCN1CCCNCc1ccc(-c2ccc(-c3nc4ccc(F)cc4[nH]3)cc2)cc1 | 99% (active) | 16% | -3 | 100% (active) | inactive | inactive | inactive | inactive
CCC(C)(C)c1ccc(Oc2ccc(NC(=O)Nc3ccc(Cl)c(Cl)c3)cc2)cc1 | 97% (active) | 13% | -1 | 98% (active) | inactive | inactive | inactive | inactive
CC(C)c1ccc(OCC(O)CN(CCN2CCOCC2)C(=O)Nc2ccc(Br)cc2)cc1 (stereo not drawn) | 44% | 6% | -2 | 98% (active) | inactive | inactive | inactive | inactive
NCCCCNc1cc(-c2ccnc(Nc3cccc(Cl)c3)n2)ccn1 | 91% (active) | 46% | 1 | 94% (active) | inactive | inactive | inactive | inactive
CCCCN(CCCC)CC(O)c1cc(-c2ccc(Cl)cc2)nc2c(Cl)cc(Cl)cc12 (stereo not drawn) | 97% (active) | -12% | 1 | 97% (active) | inactive | inactive | inactive | inactive
CCOC(=O)Nc1cc(-c2csc(N=C(N)N)n2)cc([N+](=O)[O-])c1 | 88% (active) | 12% | -8 | 101% (active) | inactive | inactive | inactive | inactive
Oc1ccc(Nc2nc(N3CCCC3)c3ccccc3n2)cc1 | 100% (active) | 10% | -6 | 102% (active) | inactive | inactive | inactive | inactive
Cc1[nH]c(C)c(-c2ccc(-c3ccc(OC(F)(F)F)cc3)nc2)c(=O)c1Cl | 95% (active) | 11% | -6 | 95% (active) | inactive | inactive | inactive | inactive
COc1ccccc1CCC(C)(C)NC(=O)CC(CCc1ccccc1)Nc1ccc(C#N)c2ccccc12 (stereo not drawn) | 65% (active) | 6% | 0 | 94% (active) | inactive | inactive | inactive | inactive
Nc1nc(N)c2c(ccc3c2ccn3Cc2ccc(OCc3ccccc3)cc2)n1 | 1% | 5% | -2 | 98% (active) | inactive | inactive | inactive | inactive
COc1cccc(-c2cnc(N)c(-c3nc4cc(Cl)c(F)cc4[nH]3)c2)c1 | 26% | 37% | 6 | 100% (active) | inactive | inactive | inactive | inactive
CN(C)c1ccc(N2C(N)=NC(N)=NC23CCCC3)cc1 | 0% | 1% | -2 | 97% (active) | inactive | inactive | inactive | inactive
Cc1nn(-c2cccc(Cl)c2)c2c1C(C(=O)c1ccc3c(c1)OCO3)CC(=O)N2 (stereo not drawn) | 95% (active) | 5% | -5 | 98% (active) | inactive | inactive | inactive | inactive
CCN(CC1CCN(CC2(O)CCOCC2)CC1)c1cc(C)nc(Nc2ccc(Cl)cc2)n1 | 99% (active) | 34% | -4 | 101% (active) | inactive | inactive | inactive | inactive
CC(C)CCN=C(N)c1ccc(OCCCCCOc2ccc(C(N)=NCCC(C)C)cc2)cc1 | 94% (active) | 5% | 5 | 98% (active) | inactive | inactive | inactive | inactive
Cc1noc(C)c1-c1ccc2c(Nc3nccc4ccccc34)c(C(N)=O)cnc2c1 | 99% (active) | 100% (active) | 1 | 100% (active) | inactive | inactive | inactive | inactive
